Experimental data as given in PubChem BioAssay (EPA / NIEHS).
Calls of active or inactive are those of the source. Rule for the calls: active = hit-call score of the fitted dose curve at least 0.9, where 1 is the maximum; inactive = score below 0.9. Peptide text beside a SMILES is read from it.

Assay: ATG_GATA_CIS: Attagene CIS-FACTORIAL HepG2 Assay for human GATA Binding Protein (AID 2282944)
Details: HepG2 GATA cis-element reporter, Attagene multiplex mRNA; actives raise or lower the signal
Description: ATG_CIS is a cell-based, multiplexed-readout assay that uses HepG2, a human liver cell line, with measurements taken at 24 hours after chemical dosing in a 24-well plate.ATG_GATA_CIS is one of 52 assay component(s) measured or calculated from the ATG_CIS assay. It is designed to make measurements of mRNA induction, a form of inducible reporter, as detected with fluorescence intensity signals by Reverse transcription polymerase chain reaction (RT-PCR) and Capillary electrophoresis technology.Data from the assay component ATG_GATA_CIS was analyzed into 1 assay endpoint. This assay endpoint, ATG_GATA_CIS, was analyzed with bidirectional fitting relative to DMSO as the negative control and baseline of activity. Using a type of inducible reporter, measures of mRNA for gain or loss-of-signal activity can be used to understand the reporter gene at the transcription factor-level as they relate to the gene GATA1. Furthermore, this assay endpoint can be referred to as a primary readout, because this assay has produced multiple assay endpoints where this one serves a reporter gene function. To generalize the intended target to other relatable targets, this assay endpoint is annotated to the dna binding intended target family, where the subfamily is GATA proteins.
Human liver HepG2 cells are transiently transfected with multiple reporter transcription units (MRTUs) in 6-well plates using FuGene 6 reagent (Roche; 3 ml FuGene/1 mg DNA). The MRTU constructs are regulated by a cis-regulating element (promoter). […] A major difference between the CIS and TRANS system is that in CIS activities of endogenous TFs are measured, whereas the TRANS assay evaluates changes in activities of exogenous, chimeric NR-Gal4 proteins. […] At the end of 24 hour incubation, total RNA was isolated using TriZol reagent (Invitrogen). The isolated RNA is then reverse-transcribed using oligo(dT) primer and Mo-MLV reverse transcriptase (Invitrogen) with DNAse I (Ambion) treatment for 30 min. The one-tenth of the produced cDNA was amplified by PCR using Taq DNA polymerase (Invitrogen) and two reporter sequence-specific primers. The PCR products were fluorescently labeled by primer extension with 6-arboxyfluorescein (6-FAM) 5'-labeled reporter sequence-specific primer (2 min at 95 C, 20 s at 68 C and 10 min at 72 C) and these products were digested with 5U of HpaI (New England Biolabs) for 2h at 37 C. The fragments were purified using Qiaquick PCR columns (Qiagen), analyzed on an ABI 3130xL genetic analyzer (Applied Biosystems) with peak positions identified by using a set of X-rhodamine (ROX)-labeled MapMarker1000 molecular weight standards (BioVentures). The raw capillary electrophoresis data was processed using Attagraph software (Attagene).

Row | Structure (SMILES) | outcome | AC50
1 | O=C1CCCN1C1CCCCC1 | inactive | –
2 | CCC(C)c1ccccc1 (stereo not given) | inactive | –
3 | CCCC(C)C(=O)OCC (stereo not given) | inactive | –
4 | C=CCOC(=O)c1ccc(C(=O)OCC=C)c(C(=O)OCC=C)c1 | inactive | –
5 | C[Si](C)(C)N[Si](C)(C)C | inactive | –
6 | C=C(C)[C@@H]1CC=C(C)CC1 | inactive | –
7 | Cc1cc(C)n(CO)n1 | inactive | –
8 | c1ccc(Nc2cccc3ccccc23)cc1 | inactive | –
9 | CCCC(CC)c1ccccc1 (stereo not given) | inactive | –
10 | CCN1CN(CC)CN(CC)C1 | inactive | –
11 | c1ccc(-c2nc3ccccc3[nH]2)cc1 | inactive | –
12 | CC(C)CO | inactive | –
13 | CCN1CCCC1=O | inactive | –
14 | CC(CCC(=O)O)(c1ccc(O)cc1)c1ccc(O)cc1 | inactive | –
15 | COC(Cc1ccccc1)OC | inactive | –
16 | CC1CCC(=O)C1=O (stereo not given) | inactive | –
17 | CC(C)CC(=O)OCc1ccccc1 | inactive | –
18 | CCOC(=O)c1ccc(C)cc1 | inactive | –
19 | c1ccc2c(c1)[nH]c1ccccc12 | inactive | –
20 | CCC(C)C(=O)OC (stereo not given) | inactive | –

Row | Structure (SMILES) | outcome | AC50
21 | CC(C)(O)Cc1ccccc1 | inactive | –
22 | CCOc1ccc(NC(N)=O)cc1 | inactive | –
23 | CCCCCC1=CCCC1=O | inactive | –
24 | Cn1ccnc1 | inactive | –
25 | C1CNCCN1 | inactive | –
26 | CCCCCCOc1ccc(N)cc1 | inactive | –
27 | CCCCC/C=C\C/C=C\CCCCCCCC(=O)O | inactive | –
28 | Oc1ccccc1Cc1ccccc1O | inactive | –
29 | CCCCNC(=S)NCCCC | inactive | –
30 | COC(C=C(C)CCC=C(C)C)OC | inactive | –
31 | CC1CC(=O)CC(C)(C)C1 (stereo not given) | inactive | –
32 | COC(=O)C=Cc1ccccc1 | inactive | –
33 | CCCCCC[C@@H](O)C/C=C\CCCCCCCC(=O)OCC(O)CO (stereo not given in full) | – | 128 µM (active)
34 | C=C(C)C(=O)OCCOC(=O)C(=C)C | inactive | –
35 | CCc1occc(=O)c1O | inactive | –
36 | COC(=O)[C@H](Cc1ccccc1)NC(=O)[C@@H](N)CC(=O)O (H-Asp-Phe-OMe) | inactive | –
37 | CCCCCCCCCCCCc1ccc(O)cc1 | inactive | –
38 | CCCCCCCO | inactive | –
39 | C=CC(=O)OCCCCCCOC(=O)C=C | inactive | –
40 | CC(C=O)c1ccccc1 (stereo not given) | inactive | –
